Laboratory results published in PubChem BioAssay (NCI).
The panel holds about 83,000 compounds, 20% with a hit somewhere; the sample as a whole holds those more often.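 48-hour exposure, single concentration, 96-well plates; percent growth endpoint where 0 means no net growth. Active: below 10.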 Values without a mark were called inactive. Activity calls are given as the source filed them.

What was measured:
Assay in all cases: NCI-60 one-dose screen, 48 h (100 = growth as untreated, 0 = no growth, -100 = all killed)
Details in all cases: 10 µM unless noted
NCI-H23 lung = system: NCI-H23 lung
NCI-H226 lung = system: NCI-H226 lung
NCI-H322M lung = system: NCI-H322M lung
HOP-62 NSCLC = system: HOP-62 NSCLC
NCI-H460 lung = system: NCI-H460 lung
HOP-92 NSCLC = system: HOP-92 NSCLC
NCI-H522 lung = system: NCI-H522 lung
A549/ATCC NSCLC = system: A549/ATCC NSCLC
786-0 renal = system: 786-0 renal
COLO 205 colon = system: COLO 205 colon

Row | Structure (SMILES) | growth (NCI-H23 lung) | growth (NCI-H226 lung) | growth (NCI-H322M lung) | growth (HOP-62 NSCLC) | growth (NCI-H460 lung) | growth (HOP-92 NSCLC) | growth (NCI-H522 lung) | growth (A549/ATCC NSCLC) | growth (786-0 renal) | growth (COLO 205 colon)
1 | C=C(C)[C@@H]1CC[C@]2(C(=O)N3CCN(C)CC3)CC[C@]3(C)[C@H](CC[C@@H]4[C@@]5(C)CC[C@H](OCCC#N)C(C)(C)[C@@H]5CC[C@]43C)[C@@H]12 | 100% | 89.4% | 103% | 108% | 98.7% | 93% | 95.4% | 80% | 22% | 50.3%
2 | CC(=O)c1ccc(NS(=O)(=O)c2cccc(C(=O)Nc3ccc(Br)cc3)c2)cc1 | 36.4% [25 µM] | 43% [25 µM] | 89% [25 µM] | 82% [25 µM] | 75.7% [25 µM] | 47.7% [25 µM] | 46.4% [25 µM] | 61.9% [25 µM] | 58.7% [25 µM] | 77.7% [25 µM]
3 | COc1ccc(C(=O)c2cc(C)c(OC)c(C)c2)c(OC)c1NC(C)=O | 29.5% | 17.4% | 42.7% | 20.3% | 3.32% (active) | 6.76% (active) | 13.4% | 18.1% | 13.7% | -5.99% (active)
4 | N/C(=N\C(N)=N\c1nc2ccccc2s1)c1cccc(Cl)c1 | 58.4% | 85.6% | 97.7% | -8.36% (active) | 51.7% | 108% | 87.5% | 9.74% (active) | 94.4% | 101%
5 | Cc1ccc(-c2nc3ccccn3c2/C=C2/C(=O)Nc3cc(Cl)ccc32)cc1 | 72.4% | 94.5% | 98% | 83.7% | 82.3% | 110% | 68.7% | 90.6% | 92.7% | 84%
6 | Cn1cc(-c2nc(-c3c[nH]c4c(Cl)nccc34)cs2)c2cc(F)ccc21 | 104% | 95.5% | 102% | 88.5% | 98.3% | 98.2% | 90.2% | 74.5% | 94.7% | 99.8%
7 | COc1ccc(C(=O)CSc2nc(-c3cc(OC)ccc3OC)cc(-c3ccc(Cl)cc3)c2C#N)cc1 | 44.1% | -2.99% (active) | 67.9% | 39.9% | 25.4% | 43.9% | 27.6% | 56.5% | 23.7% | 65.2%
8 | NC(=O)CSSCC(N)=O | 99.2% | 108% | 96.9% | 103% | 111% | 83.8% | 92.1% | 93.1% | 95.3% | 108%
9 | N=C1C(c2nc3ccccc3s2)=C(O)CN1c1cc(Cl)cc(Cl)c1 | 88.6% | 102% | 89.1% | 62.2% | 67.5% | -15.8% (active) | 86.5% | 71.4% | 71.1% | 90.6%
10 | COc1cc2c(cc1OC)C(=O)/C(=C/c1cc(C)c(O)c(C)c1)S2 | 39.2% | 55.7% | 50.4% | 39.4% | 18.5% | 88.6% | -7.24% (active) | 36.9% | 39.6% | 104%
11 | O=[N+]([O-])c1ccc(NC(=S)N/N=C/c2cc3ccccc3n3nnnc23)cc1 | 30.1% | 72% | 51.9% | 49.3% | 32.2% | -5.68% (active) | 35.4% | 55.6% | 61.6% | 96.9%
12 | COc1ccc(NC(N)=NCCCOc2ccc(F)cc2)cc1 | 64.4% | 91% | 88.1% | 74.2% | 101% | 80.8% | 85.5% | 73.1% | 89.1% | -0.958% (active)
13 | CCN(CC)c1ccc(/C=N/NC(=O)CSc2nc3ccccc3c(=O)n2CCc2ccc(S(N)(=O)=O)cc2)c(O)c1 | 33.9% | 37.9% | 29.4% | 30.4% | 12.8% | 46.8% | -14.6% (active) | 25.4% | 49.5% | 1.47% (active)
14 | C=C(CBr)[C@@H]1CC[C@]2(COC(C)=O)CC[C@]3(C)[C@H](CC[C@@H]4[C@@]5(C)CCCNC(C)(C)[C@@H]5CC[C@]43C)[C@@H]12 | 37.7% | 76.9% | 83.1% | 67.9% | 17% | 39.3% | 31.1% | 34.4% | 45.7% | 48.1%
15 | COc1ccc(CNCCN2C(=O)c3ccc4c5c(ccc(c35)C2=O)C(=O)N(CCNCc2ccc(OC)c(OC)c2OC)C4=O)c(OC)c1OC | -42.8% (active) | -13.7% (active) | -1.94% (active) | 20% | -21.2% (active) | 5.62% (active) | -78% (active) | -39.9% (active) | 8.05% (active) | -10.9% (active)
16 | c1ccc2c(-c3nccs3)c[nH]c2c1 | 96.2% | 97% | 98% | 99.2% | 105% | 89.7% | 92.2% | 100% | 88.8% | 119%
17 | N#CC1=C(N)Oc2c(cnn2-c2ccc([N+](=O)[O-])cc2[N+](=O)[O-])C1c1ccccc1 (stereo not given) | 104% | 97% | 97.7% | 98.3% | 103% | 75.6% | 95.3% | 103% | 114% | 111%
18 | CCNC(=O)Oc1ccc(/C(=C(\C)c2ccccc2)c2ccc(OCCCN(C)C)cc2)cc1 | 75.8% | 99.2% | 80.7% | 87.4% | 87.1% | 69.4% | 86.4% | 78.9% | 64.2% | 54.5%
19 | O=C(/C=C(/C=C/c1coc2ccccc12)OB(F)F)/C=C/c1coc2ccccc12 | 93.9% | 105% | 103% | 113% | 87.7% | 91% | 90.6% | 91.6% | 102% | 95.9%
20 | COc1cc2c3c(c4c5ccccc5[nH]c4c2c(OC)c1OC)C(=O)N(CCN1CCOCC1)C3=O | 63% | 69.8% | 68.2% | 59.9% | 18.6% | 75.4% | 35.4% | 45.1% | 56.2% | 56.4%
21 | N#CC1=C(N)Oc2c(ccc3ccccc23)C1c1ccccc1Cl (stereo not given) | 30.9% | 69.3% | 54.7% | 49.9% | 5.27% (active) | 80.6% | -7.02% (active) | 22.4% | 27.7% | -1.64% (active)
22 | COC(=O)N[C@H]1CCc2c(Cl)c(OC)c(OC)c(OC)c2-c2ccc(SC)c(=O)cc21 | 34% | 22.7% | 35.4% | 38% | -11.4% (active) | 1.96% (active) | 21.7% | 19.8% | 7.29% (active) | -24.3% (active)
23 | O=C(/C=C/c1ccc(Cl)cc1)c1ccc(NC(=O)N2CCN(c3cc4c(cc3F)c(=O)c(C(=O)O)cn4C3CC3)CC2)cc1 | 87.4% | 89.4% | 103% | 106% | 87.8% | 92.9% | 66.9% | 95.8% | 86.5% | 115%
24 | C=C1C(=O)O[C@H]2[C@H]1CC/C(COC(=O)NCc1c[nH]c3ccc(F)cc13)=C\CC[C@@]1(C)O[C@@H]21 | 48.4% | 4.11% (active) | 80.9% | 62.4% | 27.9% | -18.1% (active) | -75.2% (active) | 54.6% | -51.5% (active) | -59.1% (active)
25 | C=C(C)[C@@H]1CC[C@]2(C(=O)N3CCN(C)CC3)CC[C@]3(C)[C@H](CC[C@@H]4[C@@]5(C)CC[C@H](O)C(C)(C)[C@@H]5CC[C@]43C)[C@@H]12 | -14.5% (active) | 129% | 10.4% | 55.6% | -69.5% (active) | 14.5% | -89.6% (active) | -82.4% (active) | -95.1% (active) | -69.2% (active)
26 | CCCN1[C@@H]2CC[C@H]1/C(=C\c1ccc(OC)c(OC)c1)C(=O)/C2=C/c1ccc(OC)c(OC)c1 | 23.8% | 67.3% | 46.7% | 68.2% | 39.6% | 39.8% | 47.8% | 49.3% | 63.8% | 51.4%
